Records with an inconclusive call do not appear. Active and inactive are the calls of the source. Calls come from the whole dose curve; as a rule, active = well fitted inhibition curve with a large enough effect; inconclusive = small, poorly fitted or top-dose-only effect; inactive = flat fitted curve, though single readings scatter.
assay: Primary qHTS for inhibitors of nuclear receptor binding SET domain protein 2 (NSD2) in an isogenic RCH-ACV NSD2 p.E1099K mutant (9B) (AID 1645876); conditions: RCH-ACV (leukaemia line) NSD2 E1099K (9B) viability, CellTiter-Glo, 72 h; series mostly up to 44.9 µM; activity change, negative = viability loss: at the top concentration; note: nearly all actives have a fitted effect of over 70% in size
% is set by controls: 0 for no effect and ±100 for the full control effect; potency is the fitted concentration of half-maximal effect.

SMILES	Potency	activity change, negative = viability loss	outcome
CC(=O)O[C@H]1CC(C)(C)CC2[C@@]13[C@H](O)C[C@]1(C)[C@@]2(CCC2[C@@]4(C)CC[C@H](O[C@@H]5OC[C@H](O[C@@H]6O[C@H](CO)[C@@H](O)[C@H](O)[C@H]6O[C@@H]6OC[C@@H](O)[C@H](O)[C@H]6O)[C@H](O)[C@H]5O[C@@H]5O[C@H](CO)[C@@H](O)[C@H](O)[C@H]5O)C(C)(C)C4CC[C@]21C)O[C@@H]3O (stereo partly specified)	346 nM (active)	–	–
C[C@H](NC(c1cccc2[nH]c(=O)c(=O)[nH]c12)P(=O)(O)O)c1ccc(Br)cc1 (stereo partly specified)	–	4.04% (inactive)	–
CC1=CC(=O)CC(C)(CO)C1(O)/C=C/C(C)O[C@@H]1O[C@H](CO)[C@@H](O)[C@H](O)[C@H]1O (stereo partly specified)	–	-5.48% [at 17.3 µM] (inactive)	–
COC(=O)C1=CO[C@@H](O[C@@H]2O[C@H](CO)[C@@H](O)[C@H](O)[C@H]2O)[C@@H]2[C@@](C)(O)[C@@H](OC(=O)/C=C/c3ccc(O)cc3)C[C@]12O	–	-6.27% [at 17.3 µM] (inactive)	–
COC(=O)c1ccc(OC(CO)C(O)c2ccc(O)c(OC)c2)c(OC)c1 (stereo unspecified)	–	-13% (inactive)	–
CN(C)c1ccc2c(c1)OC(N)=C(C#N)C2c1cccc(C(F)(F)F)c1 (stereo unspecified)	817 nM (active)	–	–
CC(=O)OC1C(OC(=O)c2ccccc2)C2C(C)(C)CC(=O)CC2(C)C23CCC(C)(C2)C(O)CC13 (stereo unspecified)	–	-23.4% [at 17.3 µM] (inactive)	–
CN1c2ccccc2C(=O)N2CCC3c4ccccc4NC3C21 (stereo unspecified)	2260 nM (active)	–	–
CC1(C)CC2C(O)c3cocc3CC(C)(O)C2C1 (stereo unspecified)	–	-5.43% (inactive)	–
CC(C)C(C#N)O[C@@H]1O[C@H](CO[C@@H]2O[C@@H](C)[C@H](O)[C@@H](O)[C@H]2O)[C@@H](O)[C@H](O)[C@H]1O (stereo partly specified)	–	2.12% [at 17.3 µM] (inactive)	–
Cn1cncc1C(N)(c1ccc(Cl)cc1)c1ccc2c(c1)c(-c1cccc(Cl)c1)cc(=O)n2C (stereo unspecified)	4170 nM (active)	–	–
CC(C)(C)C(=O)CN1C(=O)[C@H](NC(=O)Nc2cccc(C(=O)O)c2)CN(C2CCCCC2)c2ccccc21	inactive	–	–
CC(C)c1cc(C(=O)N2CC[C@@H](NC(=O)C3CC3)C2)n[nH]1	–	-29.2% (inactive)	–
O=C(O)Cc1cn(C2OCC(O)C(O)C2O[C@@H]2O[C@H](CO)[C@@H](O)[C@H](O)[C@H]2O)c2ccccc12 (stereo partly specified)	–	4.89% [at 17.3 µM] (inactive)	–
CC1CCC2(C=O)C(CO)=CCCC2C1(C)CC(=O)O (stereo unspecified)	–	–	inactive
Cc1c(CN2CCN(C(=O)C(C)O)CC2)sc2c(N3CCOCC3)nc(-c3cnc(N)nc3)nc12 (stereo unspecified)	57.8 nM (active)	–	–
